RTF Ca sens act = cardiac RTF calcium sensitivity activators, primary screen, biochemical, IANBD-TnC fluorescence, EC20 calcium. Troponin I, cardiac muscle (Homo sapiens) + Troponin T, cardiac muscle (Homo sapiens) + …. IANBD-labeled TnC RTF fluorescence at EC20 calcium; 0% EC20 calcium, 100% full calcium. activation, % at 7.2 µM. actives 0.24% (n = 340,000). AID 493008, 2010;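 active means activation above the mean over all tested compounds plus 3 SD, cut at about 30% in these data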;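 further: rise in fluorescence read as greater calcium sensitivity of cardiac thin filaments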
Keap1-Nrf2 PPI = Keap1-Nrf2 protein-protein interaction inhibitors, primary screen, biochemical, fluorescence polarization, single point | Kelch-like ECH-associated protein 1 (Homo sapiens), Q14145 | Keap1 Kelch-Nrf2 peptide fluorescence polarization, 1536-well | inhibition, % at 9.4 µM | actives 0.15% (n = 340,000) | AID 504523, 2011; in the data active means inhibition above about 12%;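 further: human Keap1 Kelch domain with fluorescein labeled Nrf2 9mer peptide probe; 0% = neutral control wells and 100% = peptide positive control; higher means more block of Keap1 binding to Nrf2 peptide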
Target sequence (Q14145 whole entry, looked up, the tested form may be a part): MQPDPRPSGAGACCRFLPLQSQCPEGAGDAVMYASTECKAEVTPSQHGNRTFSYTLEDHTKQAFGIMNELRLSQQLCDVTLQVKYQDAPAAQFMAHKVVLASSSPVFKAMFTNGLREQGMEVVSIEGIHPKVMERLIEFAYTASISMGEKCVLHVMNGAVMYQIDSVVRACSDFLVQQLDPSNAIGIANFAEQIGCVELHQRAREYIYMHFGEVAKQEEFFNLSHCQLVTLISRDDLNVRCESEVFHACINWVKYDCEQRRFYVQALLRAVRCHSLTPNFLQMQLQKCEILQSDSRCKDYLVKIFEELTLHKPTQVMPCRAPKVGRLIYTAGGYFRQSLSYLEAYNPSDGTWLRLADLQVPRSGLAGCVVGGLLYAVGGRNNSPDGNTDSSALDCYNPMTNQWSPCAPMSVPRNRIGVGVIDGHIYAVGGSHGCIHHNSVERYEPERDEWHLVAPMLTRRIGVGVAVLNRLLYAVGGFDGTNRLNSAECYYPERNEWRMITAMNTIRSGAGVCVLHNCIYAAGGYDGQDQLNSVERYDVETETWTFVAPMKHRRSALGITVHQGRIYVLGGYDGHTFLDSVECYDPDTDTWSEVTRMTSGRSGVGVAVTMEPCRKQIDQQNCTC
Cardiac RTF inh = cardiac RTF calcium sensitivity inhibitors, primary screen, biochemical, IANBD-TnC fluorescence, EC70 calcium | Troponin I, cardiac muscle (Homo sapiens) + Troponin T, cardiac muscle (Homo sapiens) + … | IANBD-labeled cardiac RTF, Ca2+ fluorescence | inhibition, % at 7.15 µM | actives 0.12% (n = 340,000) | AID 493244, 2011;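 active means inhibition above the mean inhibition of all tested compounds plus 3 SD, cut at about 17% in these data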;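 further: assay run at fixed EC70 calcium of 1.6 mM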
LANA-H2A inh = blockers of LANA interaction with H2A/H2B – biochemical, FP readout, HTS, primary screen. Protein LANA1 (Human herpesvirus 8 type P (isolate GK18)), Q9QR71. cell-free LANA-H2A/H2B peptide, fluorescence polarization. inhibition, % (concentration not given with the values). actives 0.6% (n = 320,000). AID 2629, 2010; in the data active means inhibition mostly above about 10%, no sharp cut-off; inactive means mostly below about 6.7%
C-LANA FP = inhibitors of KSHV C-LANA binding to DNA, primary screen, biochemical, fluorescence polarization, FAM-LBS DNA, MBP-C-LANA, single point; inhibition, % at 9 µM; AID 504423, 2011; actives 0.078% (n = 340,000);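 active means highest replicate inhibition at or above 60% at 9 µM, even if other replicates fall short; inactive means all replicates below 60% inhibition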;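 further: 0% = neutral control wells and 100% = 4 µM acridine orange control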
The depositor's hits bear a star; ? = inconclusive; . = not tested or not shown; + = active, no number; ! = not confirmed by another sample. Shown are actives, neighbours in structure and some others; about 1% of the full set was active somewhere.

SMILES | RTF Ca sens act | Keap1-Nrf2 PPI | Cardiac RTF inh | LANA-H2A inh | C-LANA FP
COc1ccc(/C=C(\NC(=O)c2ccccc2)C(=O)N2CCC(C)CC2)cc1 | -9 | -3 | -10 | . | -2
CCC(CO)[n+]1c(C)cc(/C=C2\Sc3ccccc3N2Cc2ccccc2)cc1C (stereo not given) | 40* | -22 | -23 | -250 | -22
N#CC12COC3(CCCCC3C1(C#N)C#N)OC2=N (stereo not given) | 21 | ? | -26 | 7 | 30
COc1cccc(CNC(=O)C2CCCN(c3nc4ccccc4o3)C2)c1 (stereo not given) | 18 | 1 | -12 | 14* | 0
Cc1ccc(S(=O)(=O)NCCNS(=O)(=O)c2ccc(C)cc2)cc1 | 2 | -7 | -6 | 19* | -1
NC(=O)c1ccc(N=Cc2ccc([N+](=O)[O-])s2)cc1 | -5 | 1 | -4 | 17* | -1
COc1ccc(CCNC(=O)c2cc(C)oc2C)cc1 | -5 | -6 | 0 | 14* | 0
C[C@H](NC(=O)Cc1cccc2ccccc12)C(=O)NCc1ccccc1 | 9 | -3 | -4 | 16* | -1
C=CCC[C@H](Cc1ccc(F)cc1)C(=O)OC[C@H](Cc1c[nH]c2ccccc12)NC(=O)[C@H](CC=C)CC(=O)N(CCO)Cc1ccccc1 | -1 | -4 | -2 | -1 | 0
O=C(CCc1nc2sc3c(c2c(=O)[nH]1)CCCC3)NCCOc1ccccc1 | 0 | -3 | -9 | -5 | 2
CCN(CC)C(=O)Cn1c(C)c(/C=C/c2cc[n+](C)cc2)c2ccccc21 | 87* | -136 | -137 | -133 | .
O=C(COc1ccc2ccccc2c1)Nc1nccs1 | -2 | -4 | -23 | -1 | 0
O=C(Nc1ccccc1Cl)c1cccc(NC(=O)c2cccs2)c1 | 8 | -4 | -1 | 38* | -1
CCNC(=S)Nc1ccc(N2CCCCC2)cc1 | -2 | -2 | -3 | 3 | 0
CCOC(=O)c1ccc(S(=O)(=O)Nc2cc(C(C)(C)C)no2)cc1 | -2 | 1 | -4 | -5 | 1
O=[N+]([O-])c1ccc(F)cc1F | -4 | 1 | -2 | 52* | -2
CCOc1ccc(/C=N/OCC(=O)Nc2cc(C)on2)cc1 | 0 | -5 | -15 | 21* | 1
Cn1c(=NC(=O)C2=NNC(=O)CC2)sc2ccccc21 | 3 | -4 | -4 | 15* | 0
CC(NC(=O)c1cccc(S(=O)(=O)N2CCc3ccccc32)c1)c1ccco1 (stereo not given) | -2 | -4 | -1 | 135* | 0
COc1ccc(CN2CNc3nc4ccccc4n3C2)cc1 | 5 | -1 | -3 | 22* | 1
N#CC(c1nc2ccccc2nc1N1CCCC1)S(=O)(=O)c1ccccc1 (stereo not given) | 12 | -3 | -31 | 17* | 2
CCN(CC)CCNC(=O)c1ccc(NC(=O)C2CC(=O)N(c3ccc4c(c3)OCCO4)C2)cc1 (stereo not given) | 3 | 2 | -3 | 61* | -1
COc1ccc(-c2cn(Cc3ccc(C(=O)c4ccccc4)cc3)nn2)cc1 | . | . | . | -3 | .
CC(=O)c1ccccc1OCCOCCOc1ccccc1C(C)=O | -6 | -2 | -10 | 8 | 5
O=[N+]([O-])c1cccc(/C=N/Nc2nc(NCc3ccccc3)nc(N3CCOCC3)n2)c1O | 5 | -2 | -7 | 0 | -1
SMILES | RTF Ca sens act | Keap1-Nrf2 PPI | Cardiac RTF inh | LANA-H2A inh | C-LANA FP
O=C(c1ccccc1)[C@@H]1[C@@H]2C(=O)N(c3ccc(F)cc3)C(=O)[C@@H]2C2CCCN21 (stereo not given in full) | 16 | 2 | -23 | 11 | 14
CN1C[C@@H]2C(c3ccc(C(F)(F)F)cc3)C3(c4ccc(C#N)cc4)CC2(C3)[C@H]1c1ccccc1 (stereo not given in full) | 10 | -6 | -7 | 0 | -2
Cc1nn(Cc2ccc(F)cc2)c(C)c1NC(=O)c1cc(-c2ccco2)on1 | 4 | 1 | 0 | 13* | -2
O=C(NCCc1ccccc1)c1cnc2n(c1=O)CCS2 | 8 | -6 | 0 | 13* | 0
COc1ccc(/C=C2\CCc3c2nc2ccccc2c3C(=O)O)cc1OC | 4 | -4 | -50 | 2 | 6
COc1ccc(Cn2c(C)nc3c(c(=O)c4ccccc4n3C)c2=O)cc1 | -3 | 1 | -5 | 3 | -2
Cc1cccc([N+](=O)[O-])c1C(=O)O | -1 | 7 | -6 | 19* | 1
O=C(CCN1CCCCO1)N1CCCC(N2CCN(c3ccc(F)cc3)CC2)C1 (stereo not given) | -8 | 1 | 2 | 13* | -1
Cn1c(/C(C#N)=C/c2ccc(-c3ccc(S(N)(=O)=O)cc3)o2)nc2ccccc21 | 45* | 8 | -18 | 10 | 5
CCCN1CCC(NC(=O)Nc2cc(Cl)ccc2OC)CC1 | 5 | 2 | -2 | 4 | 0
O=C(Nc1ccccc1C(=O)N/N=C/c1ccco1)c1ccc(Cl)cc1 | -5 | -6 | -2 | + | 0
CCCCOc1cccc(/C=C(\C#N)C(=O)NC2CC2)c1 | -2 | 2 | -2 | 0 | 0
O=C(O)CC1S/C(=N/N=C/c2ccccn2)NC1=O (stereo not given) | 0 | -4 | -8 | 24* | 1
N#Cc1c(SCC(=O)Nc2ccc(C(F)(F)F)cc2)sc2c(O)cc(=O)[nH]c12 | 1 | -4 | -4 | 3 | 1
O=C(NCc1ccco1)c1ccc(-c2csnn2)cc1 | 11 | 1 | 2 | -6 | -2
Cc1ccc(C2(c3noc(CN(C)Cc4cccnc4)n3)CCCC2)cc1 | 3 | 1 | -10 | -1 | 0
COc1ccccc1C(=O)NC(=O)COC(=O)c1ccc([N+](=O)[O-])cc1Cl | -4 | 0 | -1 | 0 | 1
CC(C)S(=O)(=O)c1cnc(-c2ccccn2)nc1N | 2 | 2 | 6 | 1 | 1
CC(C)(CS(=O)(=O)[O-])NC(=O)CC[N+](C)(C)CCO | -6 | -1 | -7 | 2 | 82*
CSc1nc(N)nc2c1ncn2CC(=O)N[C@H](CO)Cc1c[nH]c2ccccc12 | 6 | -2 | -4 | 3 | 0
Cc1ccc(CC(=O)Nc2cc(C)on2)cc1 | 8 | 0 | -9 | 0 | -2
O=S(=O)(O)c1cc(O)c2cc(Nc3ccccc3)ccc2c1 | -13 | 0 | 16 | . | 93*
O=C(CN1C(=O)c2ccccc2C1=O)Nc1ccc(Cl)cn1 | 0 | -5 | 2 | 2 | 2
O=[N+]([O-])c1ccc(NN=Cc2cccc([N+](=O)[O-])c2)cc1 | -3 | 4 | 5 | . | 1
CC(C)CN(C)Cc1c(C(=O)N2CCc3ccccc3C2)nc2ccc(Cl)cn12 | 13 | -8 | -11 | 17* | -3
Cc1ccc2cc(C#N)c(NCCNC(=O)C3CCC3)nc2c1C | 1 | 0 | -2 | 53* | -1
CC(=O)Nc1ccc2c(O)cc(S(=O)(=O)O)cc2c1 | 1 | 1 | -5 | . | 12
